Results published in PubChem BioAssay.
For some of these results: Results with a measured potency or affinity are listed apart. Active and inactive are the calls of the source. Unless noted, how the calls were made is not given here.

Tests used:
[1] = antimalarial activity against Dd2 strain (AID 2302;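 active means growth inhibition above 50% at the single 2 µM test dose, taken to imply half-maximal potency below 2 µM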;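 further: 0% = DMSO untreated growth and 100% = chloroquine plus artemisinin killed control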); conditions: P. falciparum Dd2 in RBCs, LDH growth readout, 72 h; at 2 µM; active compounds read high
[2] = HepG2 cytotoxicity, primary screen, cytotoxicity control for P. falciparum antimalarial project, cell-based, ATP luminescence (AID 2303;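 active means inhibition above 50%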;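 further: 0% = DMSO wells and 100% = digitonin-killed cells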); conditions: HepG2 viability, 24-48 h, at 10 µM, active compounds read high
[3] = target: L-lactate dehydrogenase (Plasmodium falciparum (isolate CDC / Honduras)) (UniProt Q27743); experiment: PfLDH activity inhibition – cell lysate, 3D7 strain, counter-screen for P. falciparum growth inhibition project (AID 2304);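 further: 0% = vehicle and 100% = reference inhibitor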; conditions: P. falciparum 3D7 crude extract, LDH APAD/NBT absorbance; at 2 µM; active compounds read high
[4] = inhibition of 3D7 malaria parasite growth – strain 3D7 (AID 2306);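 further: 0% = DMSO wells and 100% = chloroquine plus artemisinin control wells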; conditions: P. falciparum 3D7 erythrocytic growth, LDH absorbance, 72 h; at 2 µM; active compounds read high
[5] = target: Calcium-dependent protein kinase 1 (Plasmodium falciparum (isolate 3D7)) (UniProt P62344); experiment: PfCDPK1 kinase inhibitors, biochemical, TCAMS library (AID 1159585; cut-off not given, nearly all actives have IC50 up to about 0.98 µM;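 further: inhibitors leave more ATP so luminescence rises with inhibition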); conditions: recombinant PfCDPK1, Kinase-Glo ATP depletion luminescence
[6] = target: Plasmodium falciparum protein kinase 6 (PK6, PF3D7_1337100) (UniProt Q8IDW1); experiment: PfPK6 kinase inhibitors, biochemical, TCAMS library (AID 1159586); conditions: recombinant PfPK6, Kinase-Glo ATP depletion luminescence
[7] = target: Protein kinase 7 (PK7), Plasmodium falciparum 3D7 (PF3D7_0213400) (UniProt Q7YTF7); experiment: inhibition of Plasmodium PK7 catalytic activity – biochemical, TCAMS antimalarial set, Kinase-Glo luminescence (AID 1159587); conditions: recombinant PfPK7, Kinase-Glo ATP depletion luminescence
[8] = target: Calcium-dependent protein kinase 4 (Plasmodium falciparum (isolate 3D7)) (UniProt Q8IBS5); experiment: PfCDPK4 kinase inhibitors, biochemical, TCAMS library (AID 1159588; cut-off not given, nearly all actives have IC50 up to about 0.91 µM); conditions: recombinant PfCDPK4, Kinase-Glo ATP depletion luminescence
Calcium-dependent protein kinase 4 (Plasmodium falciparum (isolate 3D7)), sequence (Q8IBS5 whole entry, looked up): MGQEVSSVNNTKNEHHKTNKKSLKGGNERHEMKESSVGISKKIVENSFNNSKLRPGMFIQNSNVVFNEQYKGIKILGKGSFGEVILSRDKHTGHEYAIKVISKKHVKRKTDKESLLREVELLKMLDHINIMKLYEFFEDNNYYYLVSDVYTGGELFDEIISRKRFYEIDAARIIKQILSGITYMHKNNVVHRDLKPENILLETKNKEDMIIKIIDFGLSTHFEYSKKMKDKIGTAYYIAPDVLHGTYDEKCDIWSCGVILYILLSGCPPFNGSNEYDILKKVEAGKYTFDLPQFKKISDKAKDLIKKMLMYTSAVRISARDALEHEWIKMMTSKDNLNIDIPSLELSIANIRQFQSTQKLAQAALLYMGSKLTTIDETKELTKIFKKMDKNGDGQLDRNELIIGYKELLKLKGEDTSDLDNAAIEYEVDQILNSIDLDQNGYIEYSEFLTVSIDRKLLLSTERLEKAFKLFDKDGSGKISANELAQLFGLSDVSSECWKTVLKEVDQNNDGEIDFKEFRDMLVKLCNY

Calcium-dependent protein kinase 1 (Plasmodium falciparum (isolate 3D7)), sequence (P62344 whole entry, looked up): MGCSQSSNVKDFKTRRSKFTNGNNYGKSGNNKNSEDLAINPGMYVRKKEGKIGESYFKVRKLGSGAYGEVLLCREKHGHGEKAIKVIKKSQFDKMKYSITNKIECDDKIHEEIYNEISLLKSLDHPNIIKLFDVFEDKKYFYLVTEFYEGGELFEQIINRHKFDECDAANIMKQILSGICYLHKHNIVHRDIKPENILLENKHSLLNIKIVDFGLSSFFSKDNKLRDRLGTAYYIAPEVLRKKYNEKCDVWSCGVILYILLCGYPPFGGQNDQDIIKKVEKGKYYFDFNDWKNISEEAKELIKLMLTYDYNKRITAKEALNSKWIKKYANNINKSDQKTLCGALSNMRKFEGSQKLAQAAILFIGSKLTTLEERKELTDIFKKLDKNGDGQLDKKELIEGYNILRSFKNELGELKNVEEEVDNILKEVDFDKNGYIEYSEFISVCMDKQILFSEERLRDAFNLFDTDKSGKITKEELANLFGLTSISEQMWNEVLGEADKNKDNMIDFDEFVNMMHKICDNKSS
Plasmodium falciparum protein kinase 6 (PK6, PF3D7_1337100), sequence (Q8IDW1 1-305): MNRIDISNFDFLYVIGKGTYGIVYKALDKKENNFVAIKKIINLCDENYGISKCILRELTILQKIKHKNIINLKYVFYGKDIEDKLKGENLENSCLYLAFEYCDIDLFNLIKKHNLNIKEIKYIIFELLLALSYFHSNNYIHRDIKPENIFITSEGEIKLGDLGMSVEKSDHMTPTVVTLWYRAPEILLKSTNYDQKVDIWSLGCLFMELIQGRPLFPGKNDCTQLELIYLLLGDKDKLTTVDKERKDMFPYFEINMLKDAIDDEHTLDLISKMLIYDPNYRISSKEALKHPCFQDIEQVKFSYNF
Protein kinase 7 (PK7), Plasmodium falciparum 3D7 (PF3D7_0213400), sequence (Q7YTF7 1-343): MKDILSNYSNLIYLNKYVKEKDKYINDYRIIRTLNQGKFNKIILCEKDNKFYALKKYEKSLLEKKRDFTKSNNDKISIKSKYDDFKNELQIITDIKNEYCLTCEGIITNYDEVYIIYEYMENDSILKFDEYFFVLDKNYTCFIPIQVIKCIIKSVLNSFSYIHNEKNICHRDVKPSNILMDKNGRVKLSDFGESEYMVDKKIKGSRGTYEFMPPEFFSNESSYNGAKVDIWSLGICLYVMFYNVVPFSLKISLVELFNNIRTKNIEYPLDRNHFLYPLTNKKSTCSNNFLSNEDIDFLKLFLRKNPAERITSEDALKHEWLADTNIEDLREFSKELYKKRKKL
L-lactate dehydrogenase (Plasmodium falciparum (isolate CDC / Honduras)), sequence (Q27743 whole entry, looked up): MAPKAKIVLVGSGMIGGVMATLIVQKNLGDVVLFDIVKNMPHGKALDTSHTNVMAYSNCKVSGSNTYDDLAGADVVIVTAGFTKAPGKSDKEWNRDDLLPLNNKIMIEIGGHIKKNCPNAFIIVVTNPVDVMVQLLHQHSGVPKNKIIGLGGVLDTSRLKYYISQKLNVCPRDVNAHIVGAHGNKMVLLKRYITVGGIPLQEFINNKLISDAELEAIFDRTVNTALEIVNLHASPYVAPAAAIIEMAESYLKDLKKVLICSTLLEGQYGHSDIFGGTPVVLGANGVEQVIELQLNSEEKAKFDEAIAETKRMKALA

CC(CCc1ccccc1)NCC(O)c1cccc([N+](=O)[O-])c1 (stereo not given)
inactive: inhibition [2] -2% | inhibition [3] 1% | outcome [5] | outcome [6] | outcome [7] | outcome [8]
active: growth inhibition [1] 98% | growth inhibition [4] 97%

Cc1ccc(CN2CCN(c3cc4c(cc3Cl)CCN4C(=O)Cc3ccc(Cl)c(NC(=O)Nc4cccc(C#N)c4)c3)CC2)cc1
inactive: growth inhibition [1] 29% | inhibition [2] 3% | inhibition [3] 1% | outcome [5] | outcome [6] | outcome [7] | outcome [8]
active: growth inhibition [4] 92%

COc1ccc2nc(C)cc(NN=Cc3cccc(Cl)c3)c2c1
active: growth inhibition [1] 100% | growth inhibition [4] 101%
inactive: inhibition [2] 13% | inhibition [3] 7% | outcome [5] | outcome [6] | outcome [7] | outcome [8]

CCN(CC)CCOc1ccc(C(O)(C#CC(O)(c2ccc(Br)cc2)c2ccc(OCCN(CC)CC)cc2)c2ccc(Br)cc2)cc1 (stereo not given)
inactive: inhibition [3] 7% | outcome [5] | outcome [6] | outcome [7] | outcome [8]
active: growth inhibition [1] 99% | inhibition [2] 99% | growth inhibition [4] 99%

Cc1c[nH]c2ccc(/C=C/C(=O)NC3CCC(CCN4CCc5ccc(C#N)cc5CC4)CC3)cc12 (stereo not given)
active: growth inhibition [1] 91% | growth inhibition [4] 101%
inactive: inhibition [2] 9% | inhibition [3] 0% | outcome [5] | outcome [6] | outcome [7] | outcome [8]

CC(C)(C)c1ccc(CNC(=O)c2cc(CNC3CCNCC3)ccc2O)cc1
inactive: growth inhibition [1] 8% | inhibition [2] 6% | inhibition [3] 2% | outcome [5] | outcome [6] | outcome [7] | outcome [8]
active: growth inhibition [4] 96%

O=C(/C=C/c1ccc(Cl)c(Cl)c1)NCCCCCCN1CCN(C(=O)Nc2ccc(Cl)c(C(F)(F)F)c2)CC1
active: growth inhibition [4] 99%
inactive: growth inhibition [1] 43% | inhibition [2] 47% | inhibition [3] -6% | outcome [5] | outcome [6] | outcome [7] | outcome [8]

COc1ccc2nc(C)cc(Nc3ccc(Cl)c(Cl)c3)c2c1
active: growth inhibition [1] 99% | growth inhibition [4] 100%
inactive: inhibition [2] 30% | inhibition [3] -8% | outcome [5] | outcome [6] | outcome [7] | outcome [8]

COC(=O)C1=CNC=C(C(=O)OC)C1c1ccc(Cl)c([N+](=O)[O-])c1
inactive: inhibition [2] -1% | inhibition [3] -4% | outcome [5] | outcome [6] | outcome [7] | outcome [8]
active: growth inhibition [1] 79% | growth inhibition [4] 93%

FC(F)(F)c1ccc2nc(-c3cccc(-c4cccc(CNCC5CCCO5)c4)c3)[nH]c2c1 (stereo not given)
active: growth inhibition [1] 96% | growth inhibition [4] 100%
inactive: inhibition [2] 23% | inhibition [3] -2% | outcome [5] | outcome [6] | outcome [7] | outcome [8]

COc1ccccc1C1CCN(C2CCC(NC(=O)/C=C/c3cc(C(F)(F)F)ccc3F)CC2)CC1 (stereo not given)
active: growth inhibition [4] 97%
inactive: growth inhibition [1] 32% | inhibition [2] 39% | inhibition [3] -3% | outcome [5] | outcome [6] | outcome [7] | outcome [8]

CC(C)N1CCC(N(Cc2ccc(-c3ccc(C(F)(F)F)cc3)cc2)C(=O)Cn2c(CCc3cccc(F)c3F)cc(=O)c3cn(C)nc32)CC1
active: growth inhibition [1] 78% | inhibition [2] 100% | growth inhibition [4] 89%
inactive: inhibition [3] 6% | outcome [5] | outcome [6] | outcome [7] | outcome [8]

Clc1ccc(-c2csc3ncnc(Cl)c23)cc1
inactive: inhibition [2] -3% | inhibition [3] -6% | outcome [5] | outcome [6] | outcome [7] | outcome [8]
active: growth inhibition [1] 95% | growth inhibition [4] 94%

O=C(C=Cc1ccc(Cl)c(Cl)c1)NCCCCCN1CCCC(CCCNS(=O)(=O)c2cccc3cccnc23)C1 (stereo not given)
inactive: growth inhibition [1] 16% | inhibition [2] 37% | inhibition [3] 2% | outcome [5] | outcome [6] | outcome [7] | outcome [8]
active: growth inhibition [4] 96%

CCOC(=O)c1ccc(NC(=O)NC2CCN(CCCCCNC(=O)/C=C/c3ccc(Cl)c(Cl)c3)C2)cc1 (stereo not given)
inactive: growth inhibition [1] 0% | inhibition [2] 23% | inhibition [3] -3% | outcome [5] | outcome [6] | outcome [7] | outcome [8]
active: growth inhibition [4] 98%

O=C(Nc1cccc(CN2CCN(C(=O)c3cccc(F)c3)CC2)c1)c1ccco1
active: growth inhibition [1] 55% | growth inhibition [4] 88%
inactive: inhibition [2] 7% | inhibition [3] 4% | outcome [5] | outcome [6] | outcome [7] | outcome [8]

Cc1ccc2cc(NC(=O)CCCCCCCON3C(N)=NC(N)=NC34CCCCC4)ccc2n1
active: growth inhibition [1] 86% | growth inhibition [4] 98%
inactive: inhibition [2] 6% | inhibition [3] 3% | outcome [5] | outcome [6] | outcome [7] | outcome [8]

O=C1COc2cc(Cl)c(CNC3CCN(CCc4ccnc5c(F)cc(F)cc45)CC3)nc2N1
active: inhibition [2] 96% | growth inhibition [4] 98%
inactive: growth inhibition [1] 49% | inhibition [3] -2% | outcome [5] | outcome [6] | outcome [7] | outcome [8]

COc1ccc(C(=O)N2CCC3(CC2)C(=O)N(CC(=O)NC2CCCCC2)CN3c2ccccc2)c(OC)c1
inactive: inhibition [2] 4% | inhibition [3] 3% | outcome [5] | outcome [6] | outcome [7] | outcome [8]
active: growth inhibition [1] 99% | growth inhibition [4] 100%

Cc1ccc(NC(=O)c2ccc(C(=O)NC3CCN(CC4CCCCC4)CC3)cc2)cc1
inactive: growth inhibition [1] 0% | inhibition [2] 36% | inhibition [3] -6% | outcome [5] | outcome [6] | outcome [7] | outcome [8]
active: growth inhibition [4] 93%

CCc1ccccc1-c1csc(C(=O)NCC2CCN(Cc3ccc(C(C)(C)C)cc3)C2)c1 (stereo not given)
active: growth inhibition [4] 90%
inactive: growth inhibition [1] 15% | inhibition [2] 25% | inhibition [3] -2% | outcome [5] | outcome [6] | outcome [7] | outcome [8]

Cn1nc(-c2ccc(CNC3CCc4ccccc43)cc2)c2cnc(NCCCN3CCCC3)nc21 (stereo not given)
active: growth inhibition [4] 92%
inactive: growth inhibition [1] 22% | inhibition [2] 27% | inhibition [3] -4% | outcome [5] | outcome [6] | outcome [7] | outcome [8]

Cn1cnc(-c2ccc3c(c2)CCN(CCC2CCC(NC(=O)/C=C/c4ccc(F)cc4)CC2)CC3)c1 (stereo not given)
active: growth inhibition [4] 90%
inactive: growth inhibition [1] 18% | inhibition [2] 26% | inhibition [3] 4% | outcome [5] | outcome [6] | outcome [7] | outcome [8]

N#Cc1ccc2c(c1)CN(CCC1CCC(NC(=O)c3cc4ccccc4cc3N)CC1)CC2 (stereo not given)
inactive: inhibition [2] 5% | inhibition [3] -8% | outcome [5] | outcome [6] | outcome [7] | outcome [8]
active: growth inhibition [1] 52% | growth inhibition [4] 80%

COc1ccc2nccc([C@@H](O)CN3CCC(NC(=O)[C@@H]4Cc5ccccc5CN4C(=O)OC(C)(C)C)CC3)c2c1
inactive: inhibition [2] 15% | inhibition [3] 4% | outcome [5] | outcome [6] | outcome [7] | outcome [8]
active: growth inhibition [1] 61% | growth inhibition [4] 92%

CS(=O)(=O)NCCCNCc1cccc(-c2ccc(-c3nc4ccccc4[nH]3)s2)c1
inactive: growth inhibition [1] -1% | inhibition [2] 24% | inhibition [3] 6% | outcome [5] | outcome [6] | outcome [7] | outcome [8]
active: growth inhibition [4] 90%

Cc1cc(N[C@@H](CC(C)C)C(=O)NCCc2ccccc2)nc(NCCc2cccs2)n1
active: growth inhibition [4] 89%
inactive: growth inhibition [1] 16% | inhibition [2] 0% | inhibition [3] -3% | outcome [5] | outcome [6] | outcome [7] | outcome [8]

CCOc1ccc2c(NN=Cc3cccc([N+](=O)[O-])c3)cc(C)nc2c1
active: growth inhibition [1] 97% | growth inhibition [4] 100%
inactive: inhibition [2] 4% | inhibition [3] 3% | outcome [5] | outcome [6] | outcome [7] | outcome [8]

O=c1cc(NCCCCNCc2cccc(C(F)(F)F)c2)[nH]c2ccccc12
inactive: growth inhibition [1] 34% | inhibition [2] 13% | inhibition [3] -1% | outcome [5] | outcome [6] | outcome [7] | outcome [8]
active: growth inhibition [4] 94%

COc1ccc(Oc2cnc(N)nc2N)c(C(C)C)c1
inactive: growth inhibition [1] -2% | inhibition [3] 4% | outcome [5] | outcome [6] | outcome [7] | outcome [8]
active: inhibition [2] 58% | growth inhibition [4] 97%

COc1ccc(-c2ccc(NC(=O)c3cccc(C#N)c3)cc2)cc1CN(C)C
inactive: growth inhibition [1] 10% | inhibition [2] 11% | inhibition [3] 0% | outcome [5] | outcome [6] | outcome [7] | outcome [8]
active: growth inhibition [4] 103%

OCC1CCN(Cc2ccc(-c3ccc(-c4nc5ccc(C(F)(F)F)cc5[nH]4)s3)cc2)CC1
inactive: inhibition [2] 35% | inhibition [3] -2% | outcome [5] | outcome [6] | outcome [7] | outcome [8]
active: growth inhibition [1] 90% | growth inhibition [4] 102%

Clc1ccc(Nc2nc(NCc3ccccc3)nc(N/N=C/c3ccccn3)n2)cc1
inactive: inhibition [2] 41% | inhibition [3] 3% | outcome [5] | outcome [6] | outcome [7] | outcome [8]
active: growth inhibition [1] 91% | growth inhibition [4] 99%

CCC(C(=O)Nc1cc(=O)[nH]c2nc(-c3ccco3)nn12)c1ccccc1 (stereo not given)
active: growth inhibition [1] 68% | growth inhibition [4] 87%
inactive: inhibition [2] 2% | inhibition [3] -1% | outcome [5] | outcome [6] | outcome [7] | outcome [8]

COc1ccc(Cc2c(N)nc3nc(N)nc(N)c3c2C)cc1
inactive: growth inhibition [1] 3% | inhibition [3] -8% | outcome [5] | outcome [6] | outcome [7] | outcome [8]
active: inhibition [2] 64% | growth inhibition [4] 94%
